For 21 compounds, Potency and activity, positive = activation results are on record in PubChem BioAssay (Tox21).

Records with an inconclusive call do not appear. Where a call stands in place of a potency, no number is given. Unmarked numbers belong to inactive results. Activity calls are given as the source filed them. Calls follow the shape of the full dose curve.
Potency is read from the fitted curve at half-maximal effect.

The test can be described thus: Nuclear factor erythroid 2-related factor 2/antioxidant responsive element (Nrf2/ARE) small molecule agonists: luciferase reporter gene qHTS assay in human keratinocytes (AID 1919969). Also: nearly all actives have a fitted effect of over 35% in size. The note with it: KeratinoSens HaCaT ARE-luciferase, luminescence, 24 h; series mostly up to 92.4 µM.
For `CN=C(NC#N)Nc1ccc(C2=NNC(=O)CC2C)cc1` (stereo unspecified), the Potency result was “inactive”. Regarding `CCN(CC)CCOC(=O)C(Cc1cccc2ccccc12)CC1CCCO1` (stereo unspecified), the Potency entry is “inactive”. Same read-out and setting: for `O=c1[nH]cnc2ccccc12` the value was 0.0631 µM (active). Regarding `CCCCCCCCCCOc1cc2c(=O)c(C(=O)OCC)c[nH]c2cc1OCC`, the activity, positive = activation was -2.6% [at 8.39 µM]. Regarding `CCC(=O)CC(C)CC` (stereo unspecified), the activity, positive = activation was -3.45% [at 0.349 µM]. On to `CCCCOCCOC(=O)COc1ccc(Cl)cc1Cl`, for which the Potency entry is “inactive”. In the case of `CC(=O)CC(=O)OC(C)(C)C`, the Potency result is “inactive”. As for `CC(COC(C)(C)C)OCCCO` (stereo unspecified), the Potency result was “inactive”. As to `CCCC1CCCC(=O)O1` (stereo unspecified), the Potency entry was “inactive”. Consider `CCCCCCCCCOC(=O)c1ccccc1C(=O)OCCCCCCCCC`, for which the Potency result was “inactive”. Turning to `N#CC1(N)CCCCC1`, the Potency entry was “inactive”. For the compound `Cc1ccc(-n2nc(C(C)(C)C)cc2NC(=O)Nc2ccc(OCCN3CCOCC3)c3ccccc23)cc1`, the Potency result is “inactive”. Regarding `CCN(CCCCOC(=O)c1ccc(OC)c(OC)c1)C(C)Cc1ccc(OC)cc1` (stereo unspecified), the Potency result is “inactive”. Same read-out and setting: for `C=COCC(C)C` the value was “inactive”; for `C/C=C/C(=O)OCC(C)C`, “inactive”; for `N#CSc1ccc(N)c([N+](=O)[O-])c1`, 24.5 µM (active). As for `C=C(C)C(=O)OCCCCCCCCCCOC(=O)C(=C)C`, the Potency entry is “inactive”. `Cc1ccc(C(=O)Oc2ccc(C(O)CNC(C)(C)C)cc2OC(=O)c2ccc(C)cc2)cc1` (stereo unspecified): the Potency entry was “inactive”. Consider `C/C=C/C(=O)Oc1c(CCCCCC(C)C)cc([N+](=O)[O-])cc1[N+](=O)[O-]`, for which the Potency result is “inactive”. As for `O=C(CCCCCCCCc1cccnc1)N1CCC(C=C(c2ccccc2)c2ccccc2)CC1`, the Potency entry is “inactive”. Consider `O=C1CCCN1CCO`, for which the Potency result is “inactive”.
